GAA850 FXN act: FXN promoter activators, primary screen, cell-based, luciferase luminescence, HEK293 lucGAA850; HEK293 lucGAA850 FXN promoter luciferase reporter, 24 h; percent of 10 µM SAHA response; AID 540364, 2011; 360,000 tested, 0.56% active; activation, % at 6 µM;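 active = activation above the average of all compounds screened plus 3 SD, cutoff fixed separately per campaign, cut at about 7.5% in these data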
GalR3 antag: GalR3 antagonists in HEK293 cells, primary screen, cell-based, fluorescence readout; Galanin receptor type 3 (Homo sapiens), O60755; HEK293 GalR3-CNG cAMP membrane potential fluorescence; galR3 body fused to GalR1 C-terminus; inhibition, % at 3 µM; 360,000 tested, 0.44% active; AID 651719, 2012;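 active = inhibition above the screen-wide average plus 3 SD, cut at about 13% in these data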;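 note: forskolin and galanin both at EC90 stimulate the cells; cAMP rise reported by CNG channel membrane potential dye signal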
Target sequence (O60755 1-299 limits assumed): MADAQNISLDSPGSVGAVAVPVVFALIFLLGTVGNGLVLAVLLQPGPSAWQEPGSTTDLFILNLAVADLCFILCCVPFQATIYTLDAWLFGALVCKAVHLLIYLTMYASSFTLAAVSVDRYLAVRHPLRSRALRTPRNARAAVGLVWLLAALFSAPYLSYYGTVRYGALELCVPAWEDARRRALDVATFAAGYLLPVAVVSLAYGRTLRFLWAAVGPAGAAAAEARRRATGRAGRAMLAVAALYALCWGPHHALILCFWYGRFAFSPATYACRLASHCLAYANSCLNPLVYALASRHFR
Gli-Sufu antag: Gli-Sufu pathway antagonists, primary screen, luciferase luminescence, Sufu-KO-LIGHT cells, uHTS; Sufu-KO-LIGHT fibroblasts, Gli luciferase reporter luminescence; inhibition, % at 5 µM; 340,000 tested, 0.74% active; AID 588413, 2011;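 active = inhibition above about 55%, limit read from the data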
SMARCA2 act: SMARCA2 (BRM) function activators, primary screen, cell-based, luminescence, high throughput | MG213 cells, MMTV-luciferase reporter, dexamethasone, overnight | 370,000 tested, 1% active | AID 652017, 2013 | activation, % at 9.1 µM; in the data active = activation above about 7.8%
NR2F2 inh: NR2F2 transcriptional activity inhibitors, primary screen, cell-based, luciferase reporter, HEK293T, luminescence; COUP transcription factor 2 (Homo sapiens), P24468; HEK293T NGFI-A luciferase reporter; inhibition, % at 8.6 µM; 370,000 tested, 0.7% active; AID 686940, 2013;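 active = inhibition above a per-plate cutoff, mean inhibition of test wells between control levels plus 3 SD, cut at about 38% in these data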;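 note: cells cotransfected with COUP-TFII expression vector driving the NGFI-A reporter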
Cardio protect: cardioprotection against H2O2-induced cell death, primary screen, uHTS, H9c2 cells, ATPLite luminescence; H9c2 cardiomyocytes, H2O2 injury protection, 2 h; protection from H2O2 cell death, % at 20 µM; 360,000 tested, 0.63% active; AID 588492, 2011;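 active = compounds giving at least 50% protection of heart cells from peroxide-induced death in the single-dose screen, raw or plate-pattern-corrected value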
SMARCA2 act conf: SMARCA2 (BRM) function activators, confirmation, cell-based, luminescence, triplicate | shares compounds with SMARCA2 act | MG213 cells, MMTV-luciferase with dexamethasone, overnight; MG213 cells expressing E1A, Rb sequestered; DMSO wells 0%, reference activator 100% | activation, % at 9.1 µM | 3,500 tested, 30% active | AID 652260, 2013;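 active = activation above its plate's cutoff, the mean activation of tested wells plus 3 SD, cut at about 7.9% in these data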
VP16 Luc act: GAL4-VP16 luciferase reporter activation, counter-screen for SMARCA2 (BRM) activator project, cell-based, pG5luc, luminescence, high throughput | shares compounds with SMARCA2 act | HEK293 GAL4-VP16 pG5luc reporter; scaled: DMSO wells 0%, SAHA wells 100% | activation, % at 9.1 µM | 3,500 tested, 41% active | AID 686939, 2013;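 active = activation above the solvent-only control well mean plus 3 SD, averaged across control plates, cut at about 5.2% in these data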
A number is an active result. Rows were chosen to be rich in hits. Some 3.4% of all compounds tested hit in one or more screens of this group.

`CC(Sc1nc2ccccc2[nH]1)C(=O)NC1CCCCC1C` (centres undefined) gave GAA850 FXN act inactive, GalR3 antag inactive, Gli-Sufu antag inactive, SMARCA2 act inactive, NR2F2 inh inactive and Cardio protect inactive.
CCn1cc(Br)c(C(=O)Nc2cccc(SC)c2)n1 was read as GAA850 FXN act inactive, GalR3 antag inactive, Gli-Sufu antag inactive, SMARCA2 act 8.0, NR2F2 inh inactive, Cardio protect inactive, SMARCA2 act conf inactive and VP16 Luc act inactive.
COc1cc2ccccc2cc1C(=O)NC1CCC(C)CC1 (centres undefined) was read as GAA850 FXN act inactive, GalR3 antag inactive, Gli-Sufu antag inactive, SMARCA2 act 11.5, NR2F2 inh inactive, Cardio protect inactive, SMARCA2 act conf inactive and VP16 Luc act 7.6.
Screening Cc1cccc(/C(N)=N/OC(=O)c2ccco2)c1 returned GAA850 FXN act inactive, GalR3 antag inactive, Gli-Sufu antag inactive, SMARCA2 act 9.3, NR2F2 inh inactive, Cardio protect inactive, SMARCA2 act conf 19 and VP16 Luc act 11.
For O=C(NCC1CC1)c1cc2c(c(-c3cccc(-c4ccccc4F)c3)n1)[C@@H](CCO)N(C(=O)CC1CC1)C2 the results were GalR3 antag inactive, SMARCA2 act inactive and NR2F2 inh inactive.
CCN(CC)CCCNC(=O)Cc1c(C(=O)O)n(C)c2ccccc12 was read as GAA850 FXN act inactive, GalR3 antag inactive, Gli-Sufu antag inactive, SMARCA2 act inactive, NR2F2 inh inactive and Cardio protect inactive.
Screening O=C(/C=C/[C@H]1O[C@@H](n2cnc3c(NC(=O)c4ccccc4)ncnc32)[C@H](O)[C@@H]1O)NCc1ccc2c(c1)OCO2 returned GalR3 antag inactive, SMARCA2 act inactive, NR2F2 inh inactive and Cardio protect inactive.
For Cc1ccc(S(=O)(=O)N2CCOCC2)cc1C(=O)OCC(=O)NCc1ccccc1 the results were GAA850 FXN act inactive, GalR3 antag inactive, Gli-Sufu antag inactive, SMARCA2 act inactive, NR2F2 inh inactive and Cardio protect inactive.
For COc1ccc(N(C(=O)c2ccncc2)S(=O)(=O)c2cccs2)cc1 the results were GAA850 FXN act inactive, GalR3 antag inactive, Gli-Sufu antag inactive, SMARCA2 act inactive, NR2F2 inh inactive and Cardio protect inactive.
Screening COc1ccc(CCC(=O)OCC(=O)Nc2ccc(OC)c(OC)c2)cc1OC returned GAA850 FXN act inactive, GalR3 antag inactive, Gli-Sufu antag inactive, SMARCA2 act inactive, NR2F2 inh inactive and Cardio protect inactive.
Screening CC(=NNC(=S)N1CCCCC1)c1ccccn1 returned GAA850 FXN act inactive, GalR3 antag inactive, SMARCA2 act inactive, NR2F2 inh inactive and Cardio protect inactive.
COc1ccccc1N1CCN(C(=O)C2CCN(S(=O)(=O)c3ccc(F)cc3)CC2)CC1 was read as GAA850 FXN act inactive, GalR3 antag inactive, Gli-Sufu antag inactive, SMARCA2 act 8.8, NR2F2 inh inactive, Cardio protect inactive, SMARCA2 act conf inactive and VP16 Luc act inactive.
Screening O=C(COc1ccccc1)NCCSc1ccccc1 returned GAA850 FXN act inactive, GalR3 antag inactive, Gli-Sufu antag inactive, SMARCA2 act 9.4, NR2F2 inh inactive, Cardio protect inactive, SMARCA2 act conf 10 and VP16 Luc act 7.7.
For O=C1CC=Nc2ccc([N+](=O)[O-])cc21 the results were GAA850 FXN act inactive, GalR3 antag inactive, SMARCA2 act inactive, NR2F2 inh inactive and Cardio protect inactive.
Screening Cc1cccc(N2CC(C(=O)NCc3ccco3)CC2=O)c1C (centres undefined) returned GAA850 FXN act inactive, GalR3 antag inactive, Gli-Sufu antag inactive, SMARCA2 act inactive, NR2F2 inh inactive and Cardio protect inactive.
For CC(=O)c1cccc(N/C=C\C(=O)c2ccc(C)cc2)c1 the results were GAA850 FXN act inactive, GalR3 antag inactive, Gli-Sufu antag inactive, SMARCA2 act 10.5, NR2F2 inh inactive, Cardio protect inactive, SMARCA2 act conf 9.6 and VP16 Luc act 9.8.
`c1ccc(C2=Nc3ccccc3NC(c3ccccc3)C2)cc1` (centres undefined) gave GAA850 FXN act inactive, GalR3 antag inactive, Gli-Sufu antag inactive, SMARCA2 act 9.7, NR2F2 inh inactive, Cardio protect inactive, SMARCA2 act conf inactive and VP16 Luc act 7.0.
`C#CCNC(=O)C[C@H]1C[C@@]2(C(=O)OC)C(=C[C@H](COCc3ccccc3)O[C@@H]2C)N(Cc2ccccc2)C1=O` gave SMARCA2 act inactive and NR2F2 inh inactive.
For Cc1cccc(C)c1NC(=O)c1c[nH]c2ccccc12 the results were GAA850 FXN act inactive, GalR3 antag inactive, Gli-Sufu antag inactive, SMARCA2 act 13, NR2F2 inh inactive, Cardio protect inactive, SMARCA2 act conf 8.7 and VP16 Luc act 9.4.
NS(=O)(=O)c1ccc(NC(=O)CSc2nc3c(cnn3-c3ccccn3)c(=O)[nH]2)cc1 was read as GAA850 FXN act inactive, GalR3 antag inactive, Gli-Sufu antag inactive, SMARCA2 act inactive, NR2F2 inh inactive and Cardio protect inactive.
`O=C(Nc1ccc(-c2nc3ccccc3[nH]2)cc1)C1CCCN(Cc2ccn[nH]2)C1` (centres undefined) gave GAA850 FXN act inactive, GalR3 antag inactive, SMARCA2 act 17.8, NR2F2 inh inactive, Cardio protect inactive, SMARCA2 act conf inactive and VP16 Luc act inactive.
Screening COc1ccc(S[C@]2(C(=O)NC(C)C)CC(=O)N[C@@H]2c2ccc(OC)cc2)cc1 returned SMARCA2 act inactive and NR2F2 inh inactive.
